# Source: PubChem (National Center for Advancing Translational Sciences (NCATS))
# Sampled rows, rich in hits. Any-hit rate of the full collection: about 3.8%.
# VDR inh = Inhibitors of the vitamin D receptor (VDR): qHTS. VDR-SRC2-3 peptide fluorescence polarization, 2 h. 400,000 tested, 0.93% active. Potency, µM, without a hit: max response, negative = inhibition, actives largely listed as inhibitors; further: potency means the concentration at half of the fitted maximal effect; on the % scale 0 is the no-effect control and ±100 the full control effect
#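 Reagent solutions, kept cold and dark, are dispensed first; compounds are then pinned in at 23 nl, plates briefly spun, and incubated 2 h at ambient temperature. Inhibition of VDR–SRC2-3 peptide binding is read by fluorescence polarization.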
# KCNH2 3.1 block = qHTS for Inhibitors of KCHN2 3.1: Mutant qHTS | U2OS KCNH2 3.1, thallium flux FluxOr; stronger effect = lower value | activity change, % (tested at about 1.8 µM) | 340,000 tested, 0.95% active | AID 720553, 2013;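 active means maximum activity change below -70%; inconclusive means maximum activity change from -70% to -50%; inactive means maximum activity change above -50%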;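 further: thallium influx rate constant from kinetic fluorescence after stimulation buffer; on the % scale 0 is the no-effect control and ±100 the full control effect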
#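 Steps: virus added to U2OS suspension (4 h, RT, dark); medium with 10% FBS added, cells plated, 37 C overnight; FluxOr/Red40 loading buffer 45 min RT; stimulation buffer, 2 min kinetic read; rate constant normalized.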
# MBNL1 CUG block = qHTS Assay for Inhibitors of MBNL1-poly(CUG) RNA binding; Muscleblind-like protein 1 (Homo sapiens), Q9NR56; TR-FRET MBNL1-His/biotin-(CUG)12 binding, 665/545 ratio; Potency, µM (highest dose often 57.5 µM), inactives show at the top dose activity change, negative = inhibition, actives largely listed as inhibitors; 280,000 tested, 0.036% active; active means well fitted inhibition curve with a large enough effect in the signal ratio, with a control signal flat, not every such curve was filed as active; inconclusive means small, poorly fitted or top-dose-only effect, or effect the other way, or a change in a side signal; inactive means no such curve, though single readings can be large or run the other way; the % refers to the signal ratio; further: potency means the concentration at half of the fitted maximal effect; on the % scale 0 is the no-effect control and ±100 the full control effect
#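 TR-FRET readout: Ex 340 nm, 665/545 nm emission ratio, normalized to buffer-only (basal) and MBNL1-(CUG)12 controls. Complex of MBNL1-His with Biotin-(CUG)12, compounds 92 nM–58 uM, incubated 60 min at room temperature.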
# hERG WT inh = qHTS for Inhibitors of KCHN2 3.1: Wildtype qHTS; Voltage-gated inwardly rectifying potassium channel KCNH2 (Homo sapiens), Q12809; U2OS, BacMam KCNH2, thallium flux FluxOr; stronger effect = lower value; activity change, % at 1.84 µM; 340,000 tested, 0.37% active;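 active means maximum activity change below -70%; inconclusive means maximum activity change between -70% and -50%; inactive means maximum activity change above -50%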; further: on the % scale 0 is the no-effect control and ±100 the full control effect
#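 U2OS cells transduced with wild-type KCNH2 virus are loaded with FluxOr dye for 45 min, and thallium flux is measured in kinetic reads before and after stimulation buffer. Rate constants are normalized to DMSO controls.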
# CBFb RUNX1 block = qHTS Assay for Compounds Blocking the Interaction Between CBF-beta and RUNX1 for the Treatment of Acute Myeloid Leukemia. Runt-related transcription factor 1 (Homo sapiens) + Core-binding factor subunit beta …. AlphaScreen CBFb-His/RUNX1-biotin binding, biochemical. Potency, µM (series often up to 59.8 µM), for inactives: top-dose activity, negative = inhibition, usual class: inhibitors. 230,000 tested, under 10 active; further: % of control where 0% means no effect
# Target sequence (Q01196 whole entry, looked up): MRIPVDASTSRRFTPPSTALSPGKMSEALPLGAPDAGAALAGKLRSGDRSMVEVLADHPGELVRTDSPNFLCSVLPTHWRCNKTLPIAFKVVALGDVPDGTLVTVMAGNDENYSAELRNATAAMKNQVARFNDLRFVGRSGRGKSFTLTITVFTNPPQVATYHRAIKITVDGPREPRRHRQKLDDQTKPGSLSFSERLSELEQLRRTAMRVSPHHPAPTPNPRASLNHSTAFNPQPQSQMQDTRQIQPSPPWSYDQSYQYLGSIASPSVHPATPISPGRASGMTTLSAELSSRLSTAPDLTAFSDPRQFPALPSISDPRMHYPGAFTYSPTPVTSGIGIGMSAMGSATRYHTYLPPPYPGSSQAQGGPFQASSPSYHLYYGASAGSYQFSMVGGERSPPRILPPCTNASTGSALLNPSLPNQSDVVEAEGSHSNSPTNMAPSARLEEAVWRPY
# Target sequence (Q13951 whole entry, looked up): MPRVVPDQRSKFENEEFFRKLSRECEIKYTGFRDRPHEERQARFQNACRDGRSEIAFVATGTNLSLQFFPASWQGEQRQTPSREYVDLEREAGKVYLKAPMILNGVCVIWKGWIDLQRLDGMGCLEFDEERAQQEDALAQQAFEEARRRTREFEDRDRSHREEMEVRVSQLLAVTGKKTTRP
#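 Bead-based AlphaScreen assay; binding partners His-tagged CBF-beta and biotinylated RUNX1 at 30 nM each. Compound exposure 15 min after a 20-min protein preincubation; bead step 90 min; all steps at room temperature.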
# PLK1 PBD block = qHTS for Inhibitors of PLK1-PDB (polo-like kinase 1 - polo-box domain): Primary Screen; Serine/threonine-protein kinase PLK1 (Homo sapiens), P53350; Plk1 PBD binding of FITC phosphopeptide, fluorescence polarization; Potency, µM, for the others: max response, negative = inhibition, actives largely listed as inhibitors; 360,000 tested, 2.8% active; AID 720504, 2013; further: potency means the concentration at half of the fitted maximal effect; series mostly up to about 57 µM; on the % scale 0 is the no-effect control and ±100 the full control effect; nearly all actives have a fitted effect of over 65% in size
# Active calls of the source: *; ? = inconclusive; nt = not tested or not shown; [ ] = another dose, or the depositor's remark. Unless noted, the call rests on the fitted dose curve; in most records, active means well fitted curve in the direction sought with a large enough effect; inconclusive means small, poorly fitted or top-dose-only effect, or another doubt; inactive means no such curve, though single readings can be large; an effect the other way counts as inactive or inconclusive.
SMILES,VDR inh,KCNH2 3.1 block,MBNL1 CUG block,hERG WT inh,CBFb RUNX1 block,PLK1 PBD block
O=C(Nc1cccc(F)c1)N1CC2(CCN(C(=O)Oc3ccccc3)CC2)C1,-7%,nt,nt,nt,nt,nt
CN[C@@H]1C[C@@]2(C)O[C@@H]([C@@H]1OC)n1c3ccccc3c3c4c(c5c6ccccc6n2c5c31)C(=O)NC4,-1%,nt,nt,nt,-2%,nt
O=c1[nH]c(O)c(C=Nc2ccccc2Sc2ccccc2)c(=O)[nH]1,3%,8,-8%,4,8%,-15%
CCCC[C@@H](C)[C@@H](OC(=O)C[C@@H](CC(=O)O)C(=O)O)[C@H](C[C@@H](C)CCCCCC[C@@H](O)C[C@H](O)[C@H](C)N)OC(=O)C[C@@H](CC(=O)O)C(=O)O,-17%,nt,nt,nt,8%,nt
CCOc1cc(/C=C(\C#N)C(=O)NCC2CCCO2)ccc1OCC(N)=O (stereo unspecified),-26%,-185*,16%,-136*,8%,30µM*
CCOc1cccc(N2C(=O)/C(=C/c3ccco3)C(=O)NC2=S)c1,?,9,5%,-11,nt,12µM*
CC1=C(O)C(=O)C=C2C1=CC=C1[C@]2(C)CC[C@@]2(C)C3C[C@](C)(C(=O)O)CC[C@@]3(C)CC[C@@]12C (stereo partly specified),3.5µM*,nt,nt,nt,15%,nt
COc1cc(/C=C(/C)[N+](=O)[O-])ccc1OCc1ccccc1Cl,8.9µM*,nt,-15%,2,-10%,2.4µM*
Cc1cccc(N2CCN(CCc3ccccc3)CC2)c1C,3%,-82*,-8%,-48,1%,-2%
O=C(c1cc(F)ccc1F)C1CCCN(Cc2cccc(Cl)c2)C1 (stereo unspecified),10%,0,4%,nt,-5%,-1%
N#CC(C#N)=NNc1ccc([N+](=O)[O-])cc1,?,-15,?,-9,?,6%
O=C(/C=C/c1ccc(Cl)cc1)N[C@@]12CCC(=O)[C@@H]3Oc4c(O)ccc5c4[C@@]31CCN(CC1CC1)C2C5,1%,nt,nt,nt,7%,nt
CC1=C(C(=O)O)N2C(=O)C(NC(=O)Cc3ccccc3)C2SC1 (stereo unspecified),29%,-5,9%,-2,10%,-7%
CCC(=O)OC1(c2ccccc2)C(C)CN(C)CC1C (stereo unspecified),0%,7,-13%,-2,9%,0%
CN1C(=O)C(=Cc2ccc(N3CCOCC3)c([N+](=O)[O-])c2)C(=O)N(C)C1=O,nt,nt,?,nt,-10%,nt
CCOC(=O)c1c(-n2c(C)cc(C=C3C(=O)NC(=S)NC3=O)c2C)sc2c1CCCC2,?,-21,9%,-1,-28%,0.3µM*
O=C(O)c1cccc2c1NC(C(=O)O)C1CC(Sc3ccccc3[N+](=O)[O-])C(Cl)C21 (stereo unspecified),-68%,22,-26%,-9,-4%,8.4µM*
CN(C)c1ccc(/C=C2/C(=O)NC(=O)N(Cc3ccco3)C2=O)cc1,?,-14,nt,-12,?,1.9µM*
COc1ccc2c(c1O)-c1cc(O)cc3c1[C@@H](C2)N(C)CC3,3%,nt,nt,nt,-17%,nt
O=c1cccc2n1CC1CC2CN(CCO)C1 (stereo unspecified),nt,nt,nt,nt,13%[21.7 µM],nt
COC(=O)C1=Nc2ccccc2/C1=C\c1c(O)n(C)c(=O)n(C)c1=O,?,-8,?,-6,4%,4.7µM*
O=C(c1ccc(CNS(=O)(=O)c2ccc(Br)cc2)cc1)N1CCC2(CC1)OCCO2,-11%,2,-3%[11.5 µM],-19,-25%,4%
CC(C)CC1C(=O)N2CCC[C@H]2[C@]2(O)O[C@](NC(=O)[C@@H]3C=C4c5cccc6[nH]c(Br)c(c56)C[C@H]4N(C)C3)(C(C)C)C(=O)N12 (stereo partly specified),-20%,nt,nt,nt,nt,nt
O=C(c1ccc(Cl)cc1)N1CCC2(CC1)OCCO2,1%,-6,1%,-7,nt,-8%
Nc1cc2nc3ccccc3nc2cc1N,3%,0,nt,2,-6%,6.7µM*
SMILES,VDR inh,KCNH2 3.1 block,MBNL1 CUG block,hERG WT inh,CBFb RUNX1 block,PLK1 PBD block
CCN1C(=O)NC(=O)/C(=C/c2cc(C)n(-c3sc(C)c(C)c3C#N)c2C)C1=O,?,8,?,14,-1%,2.1µM*
Cn1cccc1C(=O)OCC(=O)NCc1cccs1,?,-3,nt,-10,nt,0%
CN1C(=O)/C(=C/c2cccn2-c2ccc3ccccc3c2)C(=O)NC1=S,45µM*,8,25%,-18,?,0.53µM*
CCN1C(=O)/C(=C/c2ccc(N(CC)CC)cc2OC)C(=O)NC1=S,?,-2,3%,20,?,1.1µM*
COc1ccc(C2SCC(=O)Nc3c2c(C)nn3-c2ccccc2)cc1 (stereo unspecified),-13%,-4,-1%,4,-2%,-14%
O=C1NC(=S)N(Cc2ccco2)C(=O)/C1=C\c1cccs1,nt,nt,-3%,nt,nt,nt
N#CSCSC#N,nt,nt,nt,nt,4%[21.7 µM],nt
COc1ccc(C=C2C(=O)N(C)C(=O)N(C)C2=O)cc1COc1ccc(NC(C)=O)cc1,4%,-4,7%,7,-1%,-27%
S=C=NCc1ccccc1,40µM*,nt,nt,nt,14%,nt
NC(=O)CC[C@@H]1NC(=O)[C@H](Cc2ccccc2)NC(=O)[C@H](Cc2ccc(O)cc2)NC(=O)[C@@H](N)CSSC[C@@H](C(=O)N2CCC[C@H]2C(=O)N[C@@H](CCCN=C(N)N)C(=O)NCC(N)=O)NC(=O)[C@H](CC(N)=O)NC1=O,?,nt,-15%,nt,10%,nt
CC1=C(C(=O)O)N2C(=O)C(NC(=O)c3nn(C)cc3[N+](=O)[O-])C2SC1 (stereo unspecified),?,4,?,5,4%,34µM*
CCN(c1ccc(C(O)(C(=O)OC)C(F)(F)F)cc1)S(=O)(=O)c1ccccc1 (stereo unspecified),3%,-8,-6%,5,2%,27µM*
COc1ccccc1/C=C1\C(=O)NC(=S)N(c2ccccc2)C1=O,50µM*,-3,3%,5,nt,15µM*
CC(C)COc1ccc(Cc2c(O)[nH]c(=S)[nH]c2=O)cc1,-23%,-8,-7%,4,nt,27µM*
Cc1cccc(-n2c(O)c(C=Nc3ccc(Br)cn3)c(=O)[nH]c2=O)c1,20µM*,-2,6%,1,?,6µM*
COc1ccc(/C=C2/C(=O)N(Cc3ccco3)C(=O)N(C(C)C)C2=O)cc1,?,2,6%,-17,?,3.4µM*
